Out of some 340,000 compounds screened, about 1,000 (0.29%) were called active. Rule as the data show it: inconclusive = inhibition above about 29% without an active follow-up result; inactive = below that. Only a sample is shown. Entries with a potency or affinity are not part of this list.

Here are results for 95 compounds from PubChem BioAssay AID588689 (Southern Research Specialized Biocontainment Screening …, 2011).

This experiment has as its target Genome polyprotein (Dengue virus type 2 (strain 16681-PDK53)) (UniProt P29991). Description: Dengue-2 NS5 methyltransferase inhibitors, primary screen, biochemical, confirmation dose response (AID 588689). Particulars: Dengue-2 NS5 methyltransferase capping enzyme assay, at 25 µM, stronger effect = higher value.
Where [1] appears, read: measured here: pilot screen replicate inhibition.

For the compound `Cc1cc(C)c(NC(=O)c2ccc3c(c2)NC(=O)C(C)S3)c(C)c1` (configuration not stated), the inhibition – broadly, the drop in the measured response relative to a control, in per cent – was -0.76% (inactive).

In the case of `O=S(=O)(NCCc1ccc(F)cc1)c1ccc(F)cc1Br`, the inhibition is -1.99% (inactive). In addition, the inhibition under setting [1] is -0.92%.

As to `CCCCCC(=O)NNC1=NCC(Cc2cccc(Cl)c2)S1` (configuration not stated), the inhibition was -9.62% (inactive).

As for `CCN(Cc1cnn(C)c1)Cc1nc(Cc2ccccc2Cl)no1`, the inhibition is -2.18% (inactive).

For `CCCCN1C(=O)/C(=C2\SC(N3CCCCC3)=NC2=O)c2ccccc21`, the inhibition was 1.1% (inactive).

For `O=C(NCc1ccccc1)c1cccc(S(=O)(=O)N2CCCCC2)c1`, the inhibition is -8.7% (inactive).

As for `COc1ccc(OC)c(/C=N/NC(=O)c2ccncc2)c1`, the inhibition was -7.07% (inactive).

Consider `CCc1ccccc1N(CC(=O)OC)S(C)(=O)=O`, for which the inhibition was 3.12% (inactive).

Turning to `Cc1cc(O)ccc1C1(c2ccc(O)cc2C)OC(=O)c2ccccc21`, the inhibition was -9.01% (inactive).

For the compound `O=C1OC2(c3ccccc31)c1ccccc1-c1ccccc12`, the inhibition is 8.53% (inactive).

Regarding `O=C1OC(c2ccccc2)(c2ccccc2)c2ccccc21`, the inhibition is -6.99% (inactive).

Consider `O=C1OC(c2ccccc2)(c2ccc(O)cc2)c2ccccc21` (configuration not stated), for which the inhibition is 0.78% (inactive).

`CC1CCCN(C(=O)c2nn(C)c3c2CS(=O)(=O)c2ccccc2-3)C1` (configuration not stated): the inhibition is -6.35% (inactive).

On to `COc1ccc(/C=C/C(=O)NC(C)(C)C)cc1S(=O)(=O)N1CCOCC1`, for which the inhibition was 3.24% (inactive).

Take `O=C(Nc1ccc2oc(=O)ccc2c1)c1cc([N+](=O)[O-])ccc1N1CCOCC1`: the inhibition is -4.64% (inactive).

For the compound `Cc1ccc(OC(C)C(=O)N2CC(=O)Nc3ccccc32)cc1` (configuration not stated), the inhibition was 1.78% (inactive).

`C[C@@H]1CN([C@@H](C)CO)C(=O)Cc2cc(NC(=O)Nc3ccc(F)cc3)ccc2O[C@@H]1CN(C)Cc1ccc(Cl)c(Cl)c1`: the inhibition is -10.3% (inactive).

On to `Cc1nc(SCC(=O)NC(C)(C)C)c2c(-c3cccs3)csc2n1`, for which the inhibition was -9.82% (inactive).

Regarding `COc1ccc(N2CCN(C(c3nnnn3C3CCCC3)C(C)C)CC2)cc1` (configuration not stated), the inhibition was -0.74% (inactive).

For the compound `Cc1ccc(C)n1Cc1ccccc1Cl`, the inhibition was -24.6% (inactive).

As for `C=CCNC(=O)COc1c(C)ccc(C)c1C`, the inhibition is -2.27% (inactive).

As for `CCOC(=O)N1CCC(N2C(=O)c3ccc(C(=O)NCCC(C)C)cc3C2=O)CC1`, the inhibition is -0.65% (inactive).

For the compound `O=C(O)c1ccc(NC(=O)C(c2ccccc2)c2ccccc2)cc1`, the inhibition is -5.43% (inactive).

Take `O=C(Nc1ccc(C(=O)c2ccc(C(=O)O)c(C(=O)O)c2)cc1)c1ccccc1`: the inhibition is 6.21% (inactive).

As to `NC1=NN(c2c(Cl)cc(Cl)cc2Cl)C(=O)C1`, the inhibition was -5.65% (inactive).

For the compound `CC(C)(C)C(=O)NC1=NN(c2c(Cl)cc(Cl)cc2Cl)C(=O)C1`, the inhibition is 6.11% (inactive).

For `CC(C)/C=C/C(=O)N1CCC(N2CCC(C(=O)NCC3CCCO3)CC2)CC1` (configuration not stated), the inhibition was 6.04% (inactive).

Turning to `O=C(NCc1ccccn1)c1cccc(S(=O)(=O)N2CCc3ccccc32)c1`, the inhibition is 5.83% (inactive).

Regarding `O=C(Nc1ccc(O)cc1C(=O)O)c1ccc2c(c1)C(=O)N(Cc1ccco1)C2=O`, the inhibition was -4.89% (inactive).

On to `Cc1c(NC(=O)c2ccc3c(c2)C(=O)N(Cc2ccco2)C3=O)cccc1C(=O)O`, for which the inhibition is 6.25% (inactive).

As for `O=C1CSC(=S)N1/N=C/c1ccc2c(c1)OCCO2`, the inhibition was -7.17% (inactive).

On to `Cc1ccc(OCC(=O)NCCNC(=O)c2cnccn2)cc1C`, for which the inhibition was -4.45% (inactive).

Take `COc1ccccc1C(NC(C)=O)c1cc(Cl)c2cccnc2c1O` (configuration not stated): the inhibition is -1.32% (inactive).

With `Oc1c(C(Nc2ccccn2)c2cccnc2)cc(Cl)c2cccnc12` (configuration not stated), the inhibition was -1.46% (inactive).

Consider `CCOCCSc1n[nH]c(=O)n1CCc1ccccc1`, for which the inhibition is 0.65% (inactive).

On to `COC(=O)CCCC1=CC2=CC(=O)C(C)(OC(=O)C3CCCC3)C(=O)C2=CO1` (configuration not stated), for which the inhibition was -2.4% (inactive).

`CCCCC1=CC2=CC(=O)C(C)(OC(=O)C3CCCC3)C(=O)C2=CO1` (configuration not stated): the inhibition was -4.96% (inactive).

With `O=C(Nc1ccccc1N1CCCCC1)C1CC(=O)N(c2ccccc2F)C1` (configuration not stated), the inhibition is -1.45% (inactive).

As for `COCCNc1nc2ccccc2n2cnnc12`, the inhibition was -9.27% (inactive).

As to `N#Cc1c2ccc([N+](=O)[O-])cc2[n+]([O-])n1-c1ccccc1`, the inhibition was 15.2% (inactive).

On to `O=[N+]([O-])c1cc(Br)c(Nc2ccccc2)c([N+](=O)[O-])c1`, for which the inhibition is 5.88% (inactive).

Consider `CCO[C@H]1OC(C(=O)N2CCN(C)CC2)=C[C@@H](c2ccc(C(F)(F)F)cc2)[C@@H]1CCCO`, for which the inhibition was -3.14% (inactive).

`CC1=NN(C(N)=S)C(=O)C1N=Nc1c(C)cc(C)cc1C` (configuration not stated): the inhibition is -2.39% (inactive).

Turning to `CC1=NN(C(N)=S)C(=O)C1N=Nc1ccc(Br)cc1` (configuration not stated), the inhibition was 7.71% (inactive).

Take `Cc1ccc(Sc2sc(=O)n(C)c2S(=O)(=O)c2ccc(C)cc2)cc1`: the inhibition is -2.3% (inactive).

For `Cc1ccc(Sc2c(C)[nH]n(C(C)(C)C)c2=O)cc1`, the inhibition is -4.77% (inactive). Also, the inhibition under setting [1] was determined as 2.59%.

Regarding `CCOc1ccc(OCc2ccc(C(=O)N(CC)CC)cc2)cc1`, the inhibition is -20% (inactive).

With `CCn1c(CSc2nccn2C)nc2cc(C(=O)O)ccc21`, the inhibition is 1.61% (inactive).

On to `CCn1c(CSc2nnc(-c3ccncc3)n2C)nc2cc(C(=O)O)ccc21`, for which the inhibition is 7.11% (inactive).

On to `O=C(CCn1c(=O)oc2ccc(Cl)cc21)NCCCN1CCOCC1`, for which the inhibition is -12.3% (inactive).

For the compound `CCOc1ccc2nc(SCC(=O)NC3CCCc4ccccc43)sc2c1` (configuration not stated), the inhibition was -8.65% (inactive).

On to `O=C1NC2(CCCCCC2)Cc2ccccc21`, for which the inhibition was -4.23% (inactive).

Regarding `Cc1cc(SCC(=O)Nc2ccccc2)n2ncc(-c3ccccc3)c2n1`, the inhibition was -3.11% (inactive).

In the case of `Cc1ccc(NC(=O)c2ccc(-n3cccn3)c([N+](=O)[O-])c2)cc1`, the inhibition is 0.68% (inactive).

Turning to `O=C1c2ccccc2C(O)(c2ccccc2)N1c1ccncc1` (configuration not stated), the inhibition was -5.22% (inactive).

With `Cc1ccc(N2C(=O)c3ccccc3C2(O)c2ccccc2)cc1` (configuration not stated), the inhibition is -0.39% (inactive).

Turning to `CC1CN(C(=O)c2nn(C)cc2[N+](=O)[O-])CC(C)O1` (configuration not stated), the inhibition was -1.37% (inactive).

As to `CCCCn1c(-c2cccnc2)nc2cc3[nH]c(=O)c(C(C)C)nc3cc21`, the inhibition was 4.01% (inactive).

For the compound `COc1ccccc1OCC#CCSc1ncccn1`, the inhibition was -53.6% (inactive).

Regarding `C#CCN(C[C@H]1[C@H](OC(=O)Nc2cccs2)[C@H](OC(=O)Nc2cccs2)C[C@H]2C(=O)N(c3ccccc3)C(=O)[C@@H]12)S(=O)(=O)c1ccc(C)cc1`, the inhibition was 2.32% (inactive).

For the compound `COc1ccc(S(=O)(=O)/C(C#N)=C/Nc2cccc(F)c2)cc1`, the inhibition was -2.28% (inactive).

Take `Cc1ccc(NC(=O)/C(C#N)=N/Nc2ccc(C(=O)O)cc2)c(C)c1`: the inhibition was 3.18% (inactive).

With `Cc1ccc(F)c(NC(=O)CCc2ccccc2)c1`, the inhibition is -5.56% (inactive).

In the case of `Cc1ccc(C)c2[nH]c(=O)c(CCNS(=O)(=O)c3ccccc3)cc12`, the inhibition was -0.7% (inactive).

With `COc1cc(/C=C2\SC(=S)N(Nc3ccccc3)C2=O)cc(OC)c1OC`, the inhibition is -1.38% (inactive).

Turning to `COc1cc(/C=C2\SC(=S)N(CCC(=O)Nc3ccccc3)C2=O)cc(OC)c1OC`, the inhibition was 0% (inactive).

As for `Cc1ncsc1CCOC(=O)C12CC3CC(CC(C3)C1)C2`, the inhibition is -12.1% (inactive).

Regarding `CCOC(=O)c1c(C)nc(C)c(C(=O)OCC)c1-c1ccc(OC)cc1`, the inhibition was 0.8% (inactive).

For the compound `O=C(NC(Cc1c[nH]c2ccccc12)C(=O)Nc1ccc(OC(F)(F)F)cc1)c1cccs1` (configuration not stated), the inhibition was -0.91% (inactive).

Turning to `O=C1C=C(O)c2cccc(O)c2C1=O`, the inhibition was 10.9% (inactive).

Regarding `O=C1C(=O)c2c(ccc3ccccc23)-c2ccccc21`, the inhibition is 8.87% (inactive).

Turning to `COc1cc(C2CC(=O)c3c(O)cc(O)cc3O2)ccc1O` (configuration not stated), the inhibition was -4.19% (inactive).

`COc1c(CC=C(C)C)cc(C2CC(=O)c3c(O)cc(O)cc3O2)cc1CC=C(C)C` (configuration not stated): the inhibition is 1.45% (inactive).

Consider `O=C(Nc1ccccn1)c1ccc(Cl)c(S(=O)(=O)N2CCCC2)c1`, for which the inhibition is -10.4% (inactive).

With `O=C(CCN1CCN(CCO)CC1)Nc1cccc(Br)c1`, the inhibition was 0% (inactive).

Take `N#Cc1cc([N+](=O)[O-])ccc1NC(=O)COC(=O)C1CC2CCCC(C1)C2=O` (configuration not stated): the inhibition was -2.16% (inactive).

In the case of `CCOc1cc(/C=N\Nc2ccc([N+](=O)[O-])cc2)ccc1OCC(=O)Nc1ccc(C)c(C)c1`, the inhibition is 22% (inactive).

`COc1cc(/C=N/NC(N)=O)ccc1OCC(=O)Nc1ccc(C)c(C)c1`: the inhibition is -9.1% (inactive).

With `CCC(=O)Nc1nnc(-c2cccs2)s1`, the inhibition is -6.55% (inactive).

Consider `CCN(CC)S(=O)(=O)c1ccc(OC)c(NS(=O)(=O)Cc2ccccc2)c1`, for which the inhibition is -2.33% (inactive).

As for `COc1ccc([N+](=O)[O-])cc1NS(=O)(=O)Cc1ccccc1`, the inhibition was -3.44% (inactive).

For the compound `COc1cc(/C=C2/SC(N)=NC2=O)ccc1Oc1ccc([N+](=O)[O-])cc1[N+](=O)[O-]`, the inhibition is 4.51% (inactive).

For the compound `COc1ccc(NS(=O)(=O)Cc2ccccc2)cc1OC`, the inhibition was 0% (inactive).

Regarding `CSc1ccc(S(=O)(=O)Nc2ccc3c(c2)NC(=O)CC3)cc1`, the inhibition was 0% (inactive).

For `CN(CC(=O)Nc1ccc(Cl)c(C(F)(F)F)c1)C(=O)c1cccc2cccnc12`, the inhibition is 2.2% (inactive).

Turning to `Cc1ccc(O)c(NC(=O)Cc2ccc3ccccc3c2)c1`, the inhibition is -11.9% (inactive).

On to `CC(NC(=O)CCNS(=O)(=O)c1cccc2nonc12)c1ccccc1` (configuration not stated), for which the inhibition is -6.33% (inactive).

As to `O=Cc1cn(CCC(=O)O)nc1-c1cccc(Br)c1`, the inhibition is 14.3% (inactive).

As for `Cc1ccc(-c2nn(CCC(=O)O)cc2/C=C\C(=O)c2ccc(Br)cc2)cc1`, the inhibition was 7.02% (inactive).

On to `O=C(O)CCn1cc(C(=O)O)c(-c2ccccc2)n1`, for which the inhibition was -1.47% (inactive).

Turning to `O=Cc1cn(CCC(=O)O)nc1-c1cccc(Cl)c1`, the inhibition was -3.9% (inactive).

For `O=C(O)CCn1cc(/C=C2/NC(=S)N(c3ccccc3)C2=O)c(-c2ccccc2)n1`, the inhibition is 2.91% (inactive).

`O=C(O)CCn1cc(/C=C2\NC(=S)N(c3ccccc3)C2=O)c(-c2ccc(Br)cc2)n1`: the inhibition was 3.12% (inactive).

Consider `NC(=S)N/N=C/c1cn(CCC(=O)O)nc1-c1cccc(Br)c1`, for which the inhibition was -15.9% (inactive).

Consider `CCOC(=O)/C(C#N)=C/c1cn(CCC(=O)O)nc1-c1cccc(Cl)c1`, for which the inhibition was -8.58% (inactive).
